{
  "source": "paper PMC4336329",
  "about": "(PLoS ONE, 2015)",
  "note": "The whole screen tested about 310,000 compounds, of which about 14,000 (4.5%) showed an effect of 50% or more. Effects have a minus sign here. The sample as a whole holds a higher share of strong results than the screen did.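 Further: peak tail current of the secondary pulse compared with the same well before compound.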",
  "data": [
    {"target": "human ether-à-go-go-related gene (hERG) potassium channel (human, UniProt Q12809)", "sequence (Q12809 whole entry, looked up)": "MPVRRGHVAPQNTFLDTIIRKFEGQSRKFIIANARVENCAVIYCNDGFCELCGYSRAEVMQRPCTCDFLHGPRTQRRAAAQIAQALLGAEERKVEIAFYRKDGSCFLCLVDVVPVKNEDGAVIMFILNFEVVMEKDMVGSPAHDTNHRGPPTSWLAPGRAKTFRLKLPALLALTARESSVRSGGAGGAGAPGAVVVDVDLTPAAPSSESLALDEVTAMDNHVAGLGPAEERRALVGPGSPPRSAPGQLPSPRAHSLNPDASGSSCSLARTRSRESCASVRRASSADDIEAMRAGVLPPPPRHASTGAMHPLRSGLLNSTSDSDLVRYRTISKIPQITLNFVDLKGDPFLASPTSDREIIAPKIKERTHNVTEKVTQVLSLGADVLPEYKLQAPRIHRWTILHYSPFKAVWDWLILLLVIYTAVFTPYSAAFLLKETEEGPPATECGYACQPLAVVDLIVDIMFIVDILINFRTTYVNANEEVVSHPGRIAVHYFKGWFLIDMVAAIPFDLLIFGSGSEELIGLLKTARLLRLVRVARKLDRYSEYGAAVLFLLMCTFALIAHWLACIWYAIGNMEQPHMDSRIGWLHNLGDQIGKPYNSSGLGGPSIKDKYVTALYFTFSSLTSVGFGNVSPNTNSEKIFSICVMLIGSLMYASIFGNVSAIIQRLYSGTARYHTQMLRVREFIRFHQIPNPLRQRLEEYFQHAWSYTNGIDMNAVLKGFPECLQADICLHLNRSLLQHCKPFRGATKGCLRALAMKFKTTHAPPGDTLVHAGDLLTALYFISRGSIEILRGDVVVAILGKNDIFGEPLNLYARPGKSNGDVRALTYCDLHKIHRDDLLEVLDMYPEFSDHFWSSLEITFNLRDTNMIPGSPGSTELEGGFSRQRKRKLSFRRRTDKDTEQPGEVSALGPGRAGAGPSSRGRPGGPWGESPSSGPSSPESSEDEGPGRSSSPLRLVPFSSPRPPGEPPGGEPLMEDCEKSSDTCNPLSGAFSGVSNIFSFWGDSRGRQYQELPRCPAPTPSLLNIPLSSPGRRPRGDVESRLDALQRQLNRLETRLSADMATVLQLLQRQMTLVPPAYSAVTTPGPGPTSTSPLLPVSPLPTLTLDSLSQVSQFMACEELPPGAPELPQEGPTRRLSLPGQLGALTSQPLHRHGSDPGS", "assay": "primary screen, population patch clamp on CHO cells stably expressing hERG; higher = less effect of the substance", "units": {"hERG current change (%, negative = inhibition) at 10uM": "%"}, "values": [
      {"smiles": "O=C(c1ccc(F)cc1)C1CCN(C(=O)c2ccc(F)cc2)CC1", "hERG current change (%, negative = inhibition) at 10uM": -22.7},
      {"smiles": "Cc1cc(C)cc(NC(=O)CSc2nc3ccncc3[nH]2)c1", "hERG current change (%, negative = inhibition) at 10uM": 8.99},
      {"smiles": "COc1cccc(C(=O)COc2ccc3c(C)cc(=O)oc3c2)c1", "hERG current change (%, negative = inhibition) at 10uM": -70.8},
      {"smiles": "COc1ccc2c(c1)c1c(n2C(C)=O)C(OC(C)=O)=NCC1", "hERG current change (%, negative = inhibition) at 10uM": -8.94},
      {"smiles": "COc1ccccc1/C=C/CN1CCCCC1", "hERG current change (%, negative = inhibition) at 10uM": -2.31},
      {"smiles": "CC(=O)c1c2c3c(cccc3n(C)c1=O)C(=O)c1ccccc1-2", "hERG current change (%, negative = inhibition) at 10uM": -1.1},
      {"smiles": "COc1cc(CNCCN2CCOCC2)ccc1OCc1ccc(Cl)cc1Cl.Cl", "hERG current change (%, negative = inhibition) at 10uM": -69.7},
      {"smiles": "COc1cc(NC(=O)CC(C)n2ccnc2)cc(OC)c1", "note": "(stereo not drawn)", "hERG current change (%, negative = inhibition) at 10uM": 10.7},
      {"smiles": "COc1ccc(OCC(O)CNc2ccc(Br)cc2)cc1", "note": "(stereo not drawn)", "hERG current change (%, negative = inhibition) at 10uM": 9.56},
      {"smiles": "COc1ccccc1N1CCN(c2ccc([N+](=O)[O-])cn2)CC1", "hERG current change (%, negative = inhibition) at 10uM": 0.823},
      {"smiles": "CCc1cc(=O)oc2cc(C)cc(OCC(=O)NC(Cc3ccc(Cl)cc3)C(=O)O)c12", "note": "(stereo not drawn)", "hERG current change (%, negative = inhibition) at 10uM": -9.21},
      {"smiles": "Cc1cc(Nc2cccc(O)c2)c2ccccc2n1.Cl", "hERG current change (%, negative = inhibition) at 10uM": -64.2},
      {"smiles": "CCOC(=O)C1CCN(c2c(N3CCCC(C(=O)OCC)C3)c(=O)c2=O)CC1", "note": "(stereo not drawn)", "hERG current change (%, negative = inhibition) at 10uM": -22.8},
      {"smiles": "CC1=NNC(=O)C1C(c1cccc(O)c1)C(C#N)C#N", "note": "(stereo not drawn)", "hERG current change (%, negative = inhibition) at 10uM": 14.3},
      {"smiles": "Cc1ccn2c(Nc3ccccc3)c(-c3ccccn3)nc2c1", "hERG current change (%, negative = inhibition) at 10uM": -10.8},
      {"smiles": "Cc1noc(C)c1C(=O)Nc1cccc(S(=O)(=O)N2CCCCC2)c1", "hERG current change (%, negative = inhibition) at 10uM": -10.6},
      {"smiles": "Cc1ccc(C(=O)NC(C)C2CC3CCC2C3)cc1", "note": "(stereo not drawn)", "hERG current change (%, negative = inhibition) at 10uM": 19.1},
      {"smiles": "COC(=O)c1cc(NC(=O)c2cccnc2)ccc1N1CCOCC1", "hERG current change (%, negative = inhibition) at 10uM": 13.9},
      {"smiles": "COc1ccc(C2C(C#N)=C(N)Nc3onc(C(C)(C)C)c32)c(OC)c1", "note": "(stereo not drawn)", "hERG current change (%, negative = inhibition) at 10uM": 3.15},
      {"smiles": "COc1ccc(NC(=O)CN(C)C(=O)c2cccc3ccccc23)cc1", "hERG current change (%, negative = inhibition) at 10uM": 3.09},
      {"smiles": "O=C(Nc1ccc(S(=O)(=O)Nc2ncccn2)cc1)c1cccc(Br)c1", "hERG current change (%, negative = inhibition) at 10uM": 16.5},
      {"smiles": "c1ccc(C2=Nc3cccnc3C(c3ccccc3)=NN2)cc1", "hERG current change (%, negative = inhibition) at 10uM": 15.9},
      {"smiles": "CCCCNC(C(=O)Nc1cccc(S(=O)(=O)N2CCOCC2)c1)c1ccccc1", "note": "(stereo not drawn)", "hERG current change (%, negative = inhibition) at 10uM": -50.7},
      {"smiles": "CC(C)CCN1CCN(CCCc2ccccc2)CC1CCO", "note": "(stereo not drawn)", "hERG current change (%, negative = inhibition) at 10uM": -46.6},
      {"smiles": "COc1cccc(OC)c1C(=O)NC(=S)N1CCCCC1c1cccnc1", "note": "(stereo not drawn)", "hERG current change (%, negative = inhibition) at 10uM": -13},
      {"smiles": "c1ccc2c(c1)nc(N1CCOCC1)c1ccccc12", "hERG current change (%, negative = inhibition) at 10uM": 11.2},
      {"smiles": "NC(=O)NC(=O)C(c1ccccc1)N1CCN(S(=O)(=O)Cc2ccccc2)CC1", "note": "(stereo not drawn)", "hERG current change (%, negative = inhibition) at 10uM": -18.9},
      {"smiles": "O=c1[nH]c(=O)n(C2OC(CO)C(O)C2O)cc1Br", "note": "(stereo not drawn)", "hERG current change (%, negative = inhibition) at 10uM": 26.2},
      {"smiles": "Cc1ccc(C(=O)N/C(=C\\c2ccccc2)C(=O)NCC2CCCO2)cc1", "note": "(stereo not drawn)", "hERG current change (%, negative = inhibition) at 10uM": -24.3},
      {"smiles": "CC(C)C[C@H]1CN=C(Nc2ccccc2)N1CC1CCC(C)CC1", "note": "(stereo partly drawn)", "hERG current change (%, negative = inhibition) at 10uM": -50.3},
      {"smiles": "COc1ccc2oc(C(=O)OCC(=O)N3CC(C)OC(C)C3)c(C)c2c1", "note": "(stereo not drawn)", "hERG current change (%, negative = inhibition) at 10uM": -0.998},
      {"smiles": "COc1ccc(NC(=O)N(Cc2ccc(C)cc2)Cc2cccnc2)c(OC)c1", "hERG current change (%, negative = inhibition) at 10uM": -10.6},
      {"smiles": "O=C(C1=C[C@H](c2coc3ccccc3c2=O)C[C@H](OCc2ccc(CO)cc2)O1)N1CCN(Cc2ccccc2)CC1", "hERG current change (%, negative = inhibition) at 10uM": -61.7},
      {"smiles": "Cc1ccc(Oc2nn[nH]n2)cc1", "hERG current change (%, negative = inhibition) at 10uM": 0.395},
      {"smiles": "CCOC(=O)Cc1csc(NC(=O)CSc2nnc(-c3cccnc3)n2Cc2ccco2)n1", "hERG current change (%, negative = inhibition) at 10uM": -30.5},
      {"smiles": "O=C(/C=C/c1ccc(O)cc1)c1ccc(O)cc1O", "hERG current change (%, negative = inhibition) at 10uM": 9.4},
      {"smiles": "C=C1CCN([C@@H](CC(C)C)C(=O)N2CCCC2)S(=O)(=O)c2ccccc21", "hERG current change (%, negative = inhibition) at 10uM": -54.7},
      {"smiles": "CC(C)CN(CCCNC(=O)CN1C(=O)COc2ccc(S(=O)(=O)N3CCCC3)cc21)CC(C)C", "hERG current change (%, negative = inhibition) at 10uM": -5.33},
      {"smiles": "Cc1cc(C)cc(OCC(=O)Nc2ccc(CN3CCCCC3)cc2)c1", "hERG current change (%, negative = inhibition) at 10uM": -43.7},
      {"smiles": "CCN(CC)CCCNC(=O)c1cn(CC)c2ccc(S(=O)(=O)N(C)C3CCCCC3)cc2c1=O", "hERG current change (%, negative = inhibition) at 10uM": -75.7},
      {"smiles": "CCN1CCN(c2nc(-c3cccs3)nc3ccccc23)CC1", "hERG current change (%, negative = inhibition) at 10uM": -70.8},
      {"smiles": "COc1ccc(-c2nc(C#N)c(NCCCN3CCOCC3)o2)cc1", "hERG current change (%, negative = inhibition) at 10uM": -13},
      {"smiles": "CC1CCC(CN2C(Nc3ccccc3)=NC[C@@H]2C)CC1", "note": "(stereo partly drawn)", "hERG current change (%, negative = inhibition) at 10uM": -9.6},
      {"smiles": "Cc1ccc(NC(=O)C2CC(=O)Nc3nncn32)cc1", "note": "(stereo not drawn)", "hERG current change (%, negative = inhibition) at 10uM": 14.4},
      {"smiles": "Cc1cccc(NS(=O)(=O)c2cc3c4c(c2)CCC(=O)N4CCC3)c1", "hERG current change (%, negative = inhibition) at 10uM": -21.6}
    ]}
  ]
}
